Source: ChEMBL document CHEMBL3433997, “St. Jude Leishmania screening dataset” (2016)

Experiments:
Type in all cases: functional
[1] = molecular target: Solute carrier family 2, facilitated glucose transporter member 1 (Homo sapiens) (UniProt P11166); experiment: ST_JUDE_LEISH: Cytotoxicity at 2uM final concentration against transgenic Leishmania Mexicana promastigotes LmGLUT1 that are glucose transport deficient and complemented with the human glucose transporter GLUT1. Activity is measured by DNA content using SYBR green in vitro
Solute carrier family 2, facilitated glucose transporter member 1 (Homo sapiens), sequence (P11166 whole entry): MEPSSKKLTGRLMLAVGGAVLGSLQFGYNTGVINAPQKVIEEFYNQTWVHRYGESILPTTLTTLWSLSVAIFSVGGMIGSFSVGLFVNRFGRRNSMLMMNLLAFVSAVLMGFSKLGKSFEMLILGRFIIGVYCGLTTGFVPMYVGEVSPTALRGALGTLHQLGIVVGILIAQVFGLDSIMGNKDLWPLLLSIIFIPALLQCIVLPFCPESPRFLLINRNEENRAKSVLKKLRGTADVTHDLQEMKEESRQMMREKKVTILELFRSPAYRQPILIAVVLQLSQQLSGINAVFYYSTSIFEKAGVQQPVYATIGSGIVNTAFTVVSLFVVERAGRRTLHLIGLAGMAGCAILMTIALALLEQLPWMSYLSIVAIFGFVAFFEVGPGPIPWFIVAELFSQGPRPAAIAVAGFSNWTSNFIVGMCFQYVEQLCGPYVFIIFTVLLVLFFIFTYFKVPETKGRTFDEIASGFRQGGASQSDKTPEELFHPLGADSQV

[2] = molecular target: Hexose transporter 1 (Plasmodium falciparum) (UniProt O97467); experiment: ST_JUDE_LEISH: Cytotoxicity at 2uM final concentration against transgenic Leishmania Mexicana promastigotes LmPfHT that are glucose transport deficient and complemented with the Plasmodium falciparum hexose transporter. Activity is measured by DNA content using SYBR green in vitro
[3] = molecular target: Glucose transporter (Leishmania mexicana) (UniProt O61059); experiment: ST_JUDE_LEISH: Cytotoxicity at 2uM final concentration against transgenic Leishmania Mexicana promastigotes LmGT2 that are glucose transport deficient and complemented with the L. Mexicana glucose transporter 2. Activity is measured by DNA content using SYBR green in vitro

SMILES | inhibition [1] | inhibition [2] | inhibition [3]
O=C(/C=C/C=C/c1ccccc1)NCCCCCN1CCC(c2c[nH]c3ccccc23)CC1 | 3.2% | 4.23% | 1.69%
Fc1ccc2[nH]c(-c3ccc(-c4ccc(CNCC5CCCO5)cc4)cc3)nc2c1 (stereo not given) | 12.4% | 11.2% | 7.73%
Cc1ccc2nc(C)cc(NC(=O)Nc3ccc(N(C)C)cc3)c2c1 | 7.58% | 5.69% | 7.68%
NCCCNc1nccc(N2CCc3ncnc(Nc4ccc(OCc5cccc(F)c5)c(Cl)c4)c3C2)n1 | 2.13% | 4.48% | 4.02%
CC(C)(CNC(=O)C1CCN(CCOc2ccc(F)c(F)c2)CC1)c1nc(-c2ccc(Cl)c(O)c2)c(-c2ccncc2)[nH]1 | 4.62% | 4.16% | 5.08%
c1ccc(-c2[nH]c3ccccc3c2CN2CCC(N3CCCCC3)CC2)nc1 | -2.72% | -0.46% | -1.64%
Cc1cc(NCCCCCCN)nc(Nc2ccc(Cl)cc2)n1 | 5.87% | 5.27% | -0.67%
Cc1cccc2nc(C3CCN(CC4CCN(C(=O)/C=C/c5ccc(Cl)c(Cl)c5)CC4)CC3)[nH]c12 | 10.9% | 11.5% | 10.6%
COc1ccc(Br)cc1/C=C/C(=O)Nc1cccc(C2CCN(C)CC2)c1 | 3.43% | 0.87% | 4.16%
CO/C(=C\C=C\c1cc2cc(Cl)c(Cl)cc2[nH]1)C(=O)NCCCN1CC(C)N(C)CC1C (stereo not given) | 7.33% | 5.89% | 6.63%
O=C(Nc1ccc(S(=O)(=O)N2CCOCC2)cc1)c1cc(-c2cc(Cl)ccc2O)n[nH]1 | 0.98% | 0.88% | 0.85%
CS(=O)(=O)Nc1cccc(-c2cnc3[nH]cc(-c4ccc(CCC(=O)O)cc4)c3c2)c1 | 2.69% | 1.66% | 4.76%
CN1CCN(c2ccc(Nc3c4ccccc4nc4ccccc34)cc2)CC1 | 7.02% | 6.39% | 5.74%
O=C(N[C@@H](Cc1ccccc1)C(=O)NCCN1CCCC1)c1ccc(O)c(-c2ccc(Cl)c(Cl)c2)c1 | 7.15% | 3.32% | 6.16%
O=C(/C=C/c1ccc(Cl)c(Cl)c1)NCCCCCN1CCCN(C(=O)Nc2ccc(Cl)c(Cl)c2)CC1 | -0.96% | -0.4% | -0.85%
